Sampled rows, rich in hits. Any-hit rate of the full collection: about 7%.
ADAM10 inh: inhibitors of human ADAM10 | 370,000 tested, 0.62% active | inhibition, % at 7 µM | O14672 | recombinant ADAM10, EDANS/DABCYL FRET peptide cleavage, 3 h;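 active means inhibition above a per-campaign cutoff equal to the mean of compounds falling between control-based bounds plus 3 SD, cut at about 20% in these data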
rCAG RNA binder: binds r(CAG) RNA repeats | r(CAG) RNA repeat, TO-PRO-1 dye displacement fluorescence | inhibition, % at 3 µM | 370,000 tested, 1.3% active | AID 651821;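 active means inhibition above the plate cutoff, the mean of all test compounds on that plate plus 3 SD, cut at about 35% in these data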;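 further: higher means more dye released from RNA so lower well fluorescence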
GRIN3A LBD mod: modulators (binders) of human NR3A ligand-binding domain. NR3A LBD differential scanning fluorimetry, Tm shift; 0% = protein alone, 100% = glycine-bound protein. Tm shift relative to glycine control, % at 25 µM. 340,000 tested, 2.5% active. AID 1259313;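 active means melting temperature shift of at least 10% of the positive control shift, at one fixed dose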
KLK7 zymogen act: activators of human kallikrein-7 zymogen | purified proKLK7, EDANS-DABCYL substrate fluorescence; 100% is mature enzyme control, 0% vehicle | P49862 | 370,000 tested, 0.9% active | activation, % at 7 µM;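 active means activation above the mean of all tested compounds plus 3 SD, computed per campaign excluding outliers beyond control limits, cut at about 13% in these data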
Target sequence (P49862 whole entry, looked up): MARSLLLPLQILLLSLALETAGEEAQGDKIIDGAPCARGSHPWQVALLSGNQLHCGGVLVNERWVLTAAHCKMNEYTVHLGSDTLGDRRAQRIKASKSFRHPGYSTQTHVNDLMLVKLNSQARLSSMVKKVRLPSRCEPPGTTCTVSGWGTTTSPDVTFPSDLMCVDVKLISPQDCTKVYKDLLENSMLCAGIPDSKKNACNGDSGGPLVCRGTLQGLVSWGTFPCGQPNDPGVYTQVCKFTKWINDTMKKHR
AHR act: activates the human aryl hydrocarbon receptor. activation, % at 5 µM. 320,000 tested, 2.5% active. AHR-responsive luciferase reporter cells, luminescence. P35869; in the data active means activation above about 47%
ADAM17 inh: inhibits human ADAM17; P78536; recombinant ADAM17, EDANS/DABCYL FRET peptide cleavage; inhibition, % at 6.95 µM; 370,000 tested, 0.83% active; AID 720648;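 active means inhibition above the mean of compounds lying between control limits plus 3 SD, set per campaign, cut at about 8.5% in these data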
Each line names hits and unclear results; the compound was inactive in the other large screens.

CCCOc1ccc(C(=O)Nc2cccnc2)cc1	none
CCOC(=O)c1cnn(-c2ccccn2)c1N	none
O=C(N/N=C/c1ccc2c(c1)OCO2)c1cccnc1	AHR act 55
Cc1c(C(=O)N(C)C(C)c2ccccn2)oc2c(F)cccc12 (configuration not stated)	AHR act 54
O=C(NCc1cccc(Cl)c1)O[C@H]1CC[C@@]23CCCN2C(=O)CCC[C@H]3C1	none (no result: rCAG RNA binder, GRIN3A LBD mod, KLK7 zymogen act, AHR act)
Cc1ccccc1S(=O)(=O)N1CCCc2nc(-c3ccc(F)cc3)ccc21	none (no result: GRIN3A LBD mod, AHR act)
Cc1cccc(NC(=O)CSc2nnc(-c3n[nH]c4ccccc34)o2)c1	none
CS(=O)(=O)NC1c2cccc3cccc(c23)C1Sc1nncn1/N=C/c1ccco1 (configuration not stated)	GRIN3A LBD mod 20
O=C(NN1C(=O)C2C3c4ccccc4C(c4ccccc43)C2C1=O)C1CC1 (configuration not stated)	none
O=C1NC2(Nc3ccccc31)C(=O)Nc1ccccc12 (configuration not stated)	AHR act 51
COc1ccc(C(=O)N/N=C/c2c[nH]c3ccccc23)cc1	GRIN3A LBD mod 36.6, AHR act 55.8
N/C(=N\OC(=O)c1ccc(Br)cc1)c1ccncc1	none
Cc1ccc(N(CC(=O)O)S(C)(=O)=O)cc1Cl	GRIN3A LBD mod 11.5
Cc1ccc(C(C(=O)Nc2ccc3c(c2)OCO3)N(C)C(=O)/C=C\c2ccc3c(c2)OCO3)cc1 (configuration not stated)	GRIN3A LBD mod 13
CCCN1CCCCC(NC(=O)COCc2ccccc2)C1=O (configuration not stated)	none (no result: GRIN3A LBD mod, AHR act)
CCC(=O)N1CCc2cc(Br)c(S(=O)(=O)N3CCC(C(=O)NCCCOC(C)C)CC3)cc21	none (no result: GRIN3A LBD mod, AHR act)
O=C(N/N=C/c1cccc(NC(=O)c2ccc(Cl)cc2)c1)c1ccc(O)cc1	GRIN3A LBD mod 29
COc1ccc2[nH]c3c(c2c1)CCN[C@]31C(=O)N(Cc2ccccc2)c2ccccc21	none (no result: GRIN3A LBD mod, AHR act)
C#CCOCCOCCOCCNc1nc(N2CCN(C(=O)CCCCCCCCCCNC(=O)Cn3cc(C[C@@H](C)O)nn3)CC2)nc(N2CCN(C(=O)CCCCCCCCCCNC(=O)[C@H](CCCCN)n3cc(C[C@@H](C)CC)nn3)CC2)n1	GRIN3A LBD mod 13 (no result: ADAM10 inh, rCAG RNA binder, KLK7 zymogen act, ADAM17 inh)
CCCc1ncc(C(O)c2cccc3ccccc23)n1C (configuration not stated)	GRIN3A LBD mod 12
C[C@@H]1OC(C2CCCCC2)N(C)[C@H]2C[C@H]3c4[nH]c5cccc(-c6cccc(F)c6)c5c4CCN3C(=O)[C@@H]12 (some centres not stated)	none (no result: GRIN3A LBD mod, AHR act)
CCOc1ccc2nc(N/C(N)=N/C(=S)Nc3cccc(OC)c3)nc(C)c2c1	GRIN3A LBD mod 14
COC(=O)c1ccccc1S(=O)(=O)N(Cc1cc2cc3c(cc2[nH]c1=O)OCO3)C1CCCCC1	AHR act 62.7 (no result: ADAM10 inh, rCAG RNA binder, GRIN3A LBD mod, KLK7 zymogen act, ADAM17 inh)
NC(=O)c1ncn([C@@H]2O[C@H](CNCc3cccc(OC4CCCC4)c3)[C@@H](O)[C@H]2O)n1	GRIN3A LBD mod 16.8 (no result: AHR act)
Cc1ccc(NC(=O)c2ccc(Cn3cc(Br)cn3)o2)cc1	AHR act 60
CCCCNC(=O)c1ccccc1NC(=O)c1ccc2c(c1)OCO2	AHR act 58
CCOC(=O)C1=Nc2ccccc2C1=[N+]=[N-]	AHR act 66.2
Cc1ccc(C)c(C(=O)Nc2nc3ccccc3[nH]2)c1	AHR act 48
CCOc1ccc(S(=O)(=O)n2cc(-c3ccccc3)c(N)n2)cc1	none
COc1ccccc1NC(=O)c1sc(NC(=O)c2ccco2)c(C#N)c1C	AHR act 66.2
Cc1ccc(/C=N\NC(=O)c2cncc(Br)c2)o1	AHR act 64
COc1ccc(C(=O)OCCN2CCN(C3CN(Cc4cn(Cc5cccc(F)c5)nn4)S(=O)(=O)C3)CC2)cc1OC (configuration not stated)	none (no result: GRIN3A LBD mod, AHR act)
Cc1ccc(/C=N/NC(=O)c2cccs2)o1	AHR act 78
Nc1ccn([C@@H]2O[C@H](C(=O)N[C@H](Cc3ccccc3)C(=O)N[C@H]3CCCCNC3=O)[C@@H](O)[C@H]2O)c(=O)n1	none (no result: GRIN3A LBD mod, AHR act)
O=C(Nc1ccc2ccccc2c1)NC1CCCCN(Cc2cccc(Cl)c2)C1=O (configuration not stated)	none (no result: GRIN3A LBD mod, AHR act)
CNc1nc2ccccc2n1/N=C/c1cccc(OC)c1OC	GRIN3A LBD mod 32
C=CCc1cc(C)cc(C)c1OCCn1cncn1	AHR act 59.5
Cc1cc2nc(-c3ccc(SCC(=O)N4CCc5ccccc54)nc3)[nH]c2cc1C	GRIN3A LBD mod 25 (no result: ADAM10 inh, rCAG RNA binder, KLK7 zymogen act, ADAM17 inh)
O=C(OCC#CCSc1nnc(-c2cccc3ccccc23)o1)c1ccc(SC(F)(F)F)cc1	none (no result: rCAG RNA binder, GRIN3A LBD mod, KLK7 zymogen act, AHR act)
Cc1[nH]c2ccccc2c1C(=O)c1c(N)[nH]c(C(=O)c2ccc(Br)cc2)c1-c1ccc(Br)cc1	none (no result: GRIN3A LBD mod, AHR act)
Cc1cccc(NC(=O)C2CCCN2S(=O)(=O)c2cccnc2)c1C (configuration not stated)	none (no result: GRIN3A LBD mod, AHR act)
O=c1c(-c2ccccc2)c(-c2ccccc2)oc2cc(O)cc(O)c12	GRIN3A LBD mod 19.5

Compound activity (PubChem BioAssay)
